Sampled rows, rich in hits. Any-hit rate of the full collection: about 11%.
HPGD block: HPGD (human) dehydrogenase inhibition; purified HPGD, NADH fluorescence kinetic, PGE2 substrate; Potency, µM, actives largely listed as inhibitors; 4.3% of 150,000 active
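20 nM HPGD preincubated 15 min at room temperature with compound in 50 mM Tris-HCl pH 8, 0.01% Tween 20. Started with 1 mM NAD+ and 30 uM prostaglandin E2; NADH fluorescence (360/450 nm) read 5 times over 30-s intervals, last minus first.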
ALDH1A1 inh: blocks purified human ALDH1A1 activity | P00352 | Purified ALDH1A1, NADH fluorescence, propionaldehyde substrate | Potency, µM (titrated, usually from 75.3 µM), most hits filed as inhibitors | 7.3% of 220,000 active
Target sequence (P00352 whole entry, looked up): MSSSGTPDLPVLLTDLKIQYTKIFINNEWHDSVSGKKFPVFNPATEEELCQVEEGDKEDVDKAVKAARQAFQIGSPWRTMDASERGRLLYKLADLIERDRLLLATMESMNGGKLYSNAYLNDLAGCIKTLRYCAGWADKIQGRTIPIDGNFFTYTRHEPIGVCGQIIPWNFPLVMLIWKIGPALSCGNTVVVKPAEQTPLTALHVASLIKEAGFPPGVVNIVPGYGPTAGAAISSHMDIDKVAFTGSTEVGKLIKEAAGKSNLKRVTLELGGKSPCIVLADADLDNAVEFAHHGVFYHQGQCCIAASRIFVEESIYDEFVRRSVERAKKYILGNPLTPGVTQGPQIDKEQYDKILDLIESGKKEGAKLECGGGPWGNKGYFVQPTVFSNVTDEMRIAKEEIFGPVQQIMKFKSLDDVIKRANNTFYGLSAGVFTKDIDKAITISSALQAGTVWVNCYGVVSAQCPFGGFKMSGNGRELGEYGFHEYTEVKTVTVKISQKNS
PNC inhibitor: inhibitors of perinucleolar compartment assembly | PC3M PTB-GFP, PNC prevalence imaging, 16 h; active compounds read low | activity change (PNC), negative = inhibition, % at 10 µM | 3.1% of 140,000 active;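 active = readout at or below -70, meaning at least 70% loss of cells showing the perinucleolar compartment, a nuclear body marking cancer cells; inconclusive = readout between -30 and a set limit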
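PC3M cells stably expressing PTB-GFP, 750–1000 cells/well, treated 16 h at 37 °C with compound (23 nl of library stock), in duplicate. After paraformaldehyde fixation and Hoechst stain, imaged at 20x; PNC prevalence scored by image analysis.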
Numbers stand for hits; - = inactive; ? = inconclusive; . = no result shown; [ ] = another dose, or the depositor's remark. Unless noted, calls follow the shape of the dose curve; as a rule, active = well fitted inhibition curve with a large enough effect (not every such curve was filed as active); inconclusive = small, poorly fitted or top-dose-only effect, or another doubt; inactive = no such curve, though single readings can be large or run the other way.

SMILES | HPGD block | ALDH1A1 inh | PNC inhibitor
CCCCC(=O)OCC(=O)c1[nH]c(C)c(C(C)=O)c1C | . | - | .
Cn1nnnc1SCC(=O)N1CCN(S(=O)(=O)c2ccc(Cl)cc2)CC1 | . | - | .
O=C(NC(=S)NCCN1CCOCC1)c1ccc(Cl)cc1Cl | - | - | -
CC1CCN(CCCNC(=O)c2ccc3c(=O)n(Cc4ccc(Cl)cc4)c(=S)[nH]c3c2)CC1 | . | 16µM | .
Cc1cc(NC(=O)c2cc(-c3ccco3)on2)n(-c2ccccc2)n1 | - | ? | -
CCOCCCNC(=O)C1CCC(CNS(=O)(=O)c2ccc(Cl)cc2)CC1 (configuration not stated) | - | ? | -
Cn1ncc(S(=O)(=O)Cc2ccccc2)c(Cl)c1=O | . | 1.12µM | .
COc1ccc(C2CC(=O)N(CCCN(C)CCc3ccc(OC)c(OC)c3)C2)cc1 (configuration not stated) | . | 14µM | .
O=C(O)CSc1nc2ccccc2[nH]1 | - | -[13.5 µM] | -
O=C(NC1(C(F)(F)F)OCCO1)c1ccc(F)cc1 | . | - | .
O=C(c1ccccc1)N1CCN(C(=O)c2ccccc2)CC1 | - | - | -
CCCCC1=CC2=C(c3ccco3)C(=O)C(C)(OC(=O)c3ccc(OC)cc3)C(=O)C2=CN1Cc1ccccc1 (configuration not stated) | - | -[13.5 µM] | .
Cn1cccc1C(=O)N1CCC2(CC1)CN(Cc1cc(C(F)(F)F)cc(C(F)(F)F)c1)C2 | - | - | .
Fc1ccc(NC(=S)Nc2cccc3cnccc23)cc1 | . | 7.9µM | .
O=C(NCCN1C(=O)S/C(=C\c2cccs2)C1=O)[C@H](Cc1ccccc1)N1C(=O)c2ccccc2C1=O | - | - | -
CCCNC(=O)Cn1nc([N+](=O)[O-])c([N+](=O)[O-])c1C | - | - | -
CCCCCCC1=Cc2cc(OC)c(OC)cc2C(C(C(C)=O)C(=O)OCC)O1 (configuration not stated) | . | -[13.5 µM] | .
S=c1[nH]cc(-c2ccccc2)n1-c1cccc(Cl)c1 | ? | ? | -
CCN(CC)C(=O)Oc1ccc2c(=O)c(-c3ccc(OC)cc3)coc2c1 | - | ? | -
C/C(=N\NC(=O)CCc1ccccc1)C1C(=O)c2ccccc2C1=O | . | - | .
O=C(NCc1ccco1)c1cccc(-c2nnc(-c3ccccc3)o2)c1 | 13µM | ? | -
CCOC(=O)c1sc(=S)n(-c2ccccc2)c1N | - | ? | -
O=C(c1ccncc1)N1CCC[C@@]2(CCN(Cc3ccncc3)C2)C1 | - | 22µM | .
CC(C)/C(=N/[N+](C)(C)C)c1ccccc1 | - | -[13.5 µM] | .
COc1ccc(-n2c(C)cc(/C=C(\C#N)C(=O)NCc3ccco3)c2C)cc1 | ? | - | -
SMILES | HPGD block | ALDH1A1 inh | PNC inhibitor
COc1ccccc1NC(=O)CN1CCN(CC(=O)Nc2ccc(OCc3ccccc3)cc2)CC1 | - | ? | -
COc1ccc(-n2c(Cc3cccn3C)nnc2SCC(=O)Nc2ccccc2)cc1 | - | 14µM | ?
CN(CCO)c1ccc([N+](=O)[O-])cc1C(=O)O | - | 22µM | -
CC(=O)Nc1cccc(NC(=O)C2CC3CCC2C3)c1 (configuration not stated) | - | - | -
CCC(OC(=O)CN1C(=O)C(=O)c2ccccc21)C(=O)Nc1ccc(S(N)(=O)=O)cc1 (configuration not stated) | . | 0.089µM | .
Cc1cccc(C)c1 | - | - | .
CC1(C)Cc2ccccc2C(=C(C#N)C#N)N1 | - | - | ?
COc1cc(/C=N/N2C(=O)C3C4C=CC(CC4)C3C2=O)ccc1O (configuration not stated) | . | 14µM | .
COc1ccccc1-c1nccc(NCc2cccc(C)c2)n1 | - | ? | .
COc1cccc(CNC(=O)CCC2CCCN(Cc3cc4ccccc4o3)C2)c1 (configuration not stated) | . | - | .
CC(=O)Nc1ccn(-c2ccccc2)n1 | - | - | -119
COc1cc(C2C(C(=O)/C=C/c3ccccc3)=C(O)C(=O)N2c2ccccn2)ccc1O (configuration not stated) | . | - | .
CCN(CC)c1ccc(C=Nc2ccccc2C)c(O)c1 | - | - | -
CCCCCOC(=O)c1ccc(OC(=O)c2cncc(Br)c2)cc1 | - | - | -
CCCCN(C)CC(O)Cn1cc(/C=C/C(=O)c2cccs2)c2ccccc21 (configuration not stated) | - | - | -100.0
COC(=O)/C=C1\NCCNC1=O | . | - | .
CCn1c(SCC(=O)N/N=C/c2cc(OC)c(O)c(OC)c2)nc2ccccc21 | - | ? | -
Cc1cc(C)n2c(SCc3ccccc3Cl)nnc2n1 | - | - | -
COCCCN1C(=O)c2ccc(C(=O)Nc3ccc(OC)cc3)cc2C1=O | - | ? | -
O=Cc1ccc(OC(=O)c2cccnc2)cc1 | . | 5.01µM | .
NC(=O)C(c1ccc(Cl)cc1)c1ccc(Sc2ccc(Cl)cc2)nn1 (configuration not stated) | - | - | -93
C[C@@H]1CCC2[C@](C)(CO)C(O)CC[C@@]2(C)[C@@]12CC[C@](CO)(CCO)O2 (some centres not stated) | - | - | .
O=C(OCC#CCSc1nnc(-c2ccccc2)o1)c1cccs1 | 16µM | 20µM | -
